Assay results: PubChem BioAssay AID1159580 (chemical genetic matrix, 2015)
About 2,000 (36%) of roughly 5,500 compounds were called active. Not shown: some 18% with an inconclusive outcome. Rule as the data show it: active = normalized growth mostly below about 0.91 (no sharp cut-off); inconclusive = no clear call, values can overlap the other calls; inactive = mostly above about 0.92. Some of the results follow.

Experiment: chemical genetic growth profiling, strain panel (AID 1159580);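 also: tested at 20 µM; growth read once vehicle control cultures reached saturation at 30 °C; 1 = growth at the plate median or of vehicle wells; lower values mean less growth of the strain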
Settings: growth OD

Measured: normalized growth

c1ccc2[nH]c(-c3cscn3)nc2c1
active: S. cerevisiae deletion strains, locus YML124C, strain tub3, stronger effect = lower value 0.636 | S. cerevisiae deletion strains, locus YNL153C, strain GIM3, stronger effect = lower value 0.0845 | S. cerevisiae deletion strains, locus YPL241C, strain CIN2, stronger effect = lower value 0.0871
inactive: S. cerevisiae deletion strains, locus YKL068W, stronger effect = lower value 1 | S. cerevisiae deletion strains, locus YKL085W, strain MDH1 (second series), stronger effect = lower value 0.996 | S. cerevisiae deletion strains, locus YKL085W, strain MDH1, stronger effect = lower value 0.996 | S. cerevisiae deletion strains, locus YKL160W, strain elf1, stronger effect = lower value 1.01 | S. cerevisiae deletion strains, locus YKL190W, strain CNB1, stronger effect = lower value 0.993 | S. cerevisiae deletion strains, locus YKR001C, strain vps1, stronger effect = lower value 0.976 | S. cerevisiae deletion strains, locus YKR026C, strain gcn3, stronger effect = lower value 1.02 | S. cerevisiae deletion strains, locus YKR091W, strain srl3, stronger effect = lower value 1.01 | S. cerevisiae deletion strains, locus YLL001W, strain dnm1, stronger effect = lower value 1 | S. cerevisiae deletion strains, locus YLL026W, stronger effect = lower value 1.01 | S. cerevisiae deletion strains, locus YLL041C, strain sdh2, stronger effect = lower value 1.02 | S. cerevisiae deletion strains, locus YLR027C, strain aat2, stronger effect = lower value 1.01 | S. cerevisiae deletion strains, locus YLR039C, strain RIC1, stronger effect = lower value 0.963 | S. cerevisiae deletion strains, locus YLR058C, strain SHM2, stronger effect = lower value 0.997 | S. cerevisiae deletion strains, locus YLR102C, strain apc9, stronger effect = lower value 1.01 | S. cerevisiae deletion strains, locus YLR113W, strain HOG1, stronger effect = lower value 0.985 | S. cerevisiae deletion strains, locus YLR221C, strain rsa3, stronger effect = lower value 0.97 | S. cerevisiae deletion strains, locus YLR258W, strain gsy2, stronger effect = lower value 0.968 | S. cerevisiae deletion strains, locus YLR262C, strain YPT6 (second series), stronger effect = lower value 0.95 | S. cerevisiae deletion strains, locus YLR262C, strain YPT6, stronger effect = lower value 0.968 | S. cerevisiae deletion strains, locus YLR268W, strain sec22, stronger effect = lower value 0.945 | S. cerevisiae deletion strains, locus YLR320W, strain mms22, stronger effect = lower value 0.899 | S. cerevisiae deletion strains, locus YLR330W, strain CHS5, stronger effect = lower value 0.995 | S. cerevisiae deletion strains, locus YLR342W, strain FKS1 (second series), stronger effect = lower value 1.01 | S. cerevisiae deletion strains, locus YLR342W, strain FKS1, stronger effect = lower value 1 | S. cerevisiae deletion strains, locus YLR357W, strain rsc2, stronger effect = lower value 0.984 | S. cerevisiae deletion strains, locus YLR370C, strain arc18, stronger effect = lower value 0.975 | S. cerevisiae deletion strains, locus YLR371W, strain rom2, stronger effect = lower value 1.02 | S. cerevisiae deletion strains, locus YLR384C, strain iki3, stronger effect = lower value 1.01 | S. cerevisiae deletion strains, locus YLR418C, strain cdc73, stronger effect = lower value 0.979 | S. cerevisiae deletion strains, locus YML016C, strain PPZ1, stronger effect = lower value 0.997 | S. cerevisiae deletion strains, locus YML032C, strain rad52, stronger effect = lower value 0.979 | S. cerevisiae deletion strains, locus YML120C, strain ndi1, stronger effect = lower value 1 | S. cerevisiae deletion strains, locus YMR058W, strain fet3, stronger effect = lower value 0.993 | S. cerevisiae deletion strains, locus YMR078C, strain ctf18, stronger effect = lower value 1 | S. cerevisiae deletion strains, locus YMR125W, strain sto1, stronger effect = lower value 1.04 | S. cerevisiae deletion strains, locus YMR129W, stronger effect = lower value 1.01 | S. cerevisiae deletion strains, locus YMR205C, strain PFK2, stronger effect = lower value 0.982 | S. cerevisiae deletion strains, locus YMR223W, strain ubp8, stronger effect = lower value 1.02 | S. cerevisiae deletion strains, locus YMR231W, strain pep5, stronger effect = lower value 1.02 | S. cerevisiae deletion strains, locus YMR263W, strain SAP30, stronger effect = lower value 0.973 | S. cerevisiae deletion strains, locus YMR307W, strain GAS1, stronger effect = lower value 0.928 | S. cerevisiae deletion strains, locus YNL067W, strain RPL9B, stronger effect = lower value 0.961 | S. cerevisiae deletion strains, locus YNL071W, strain lat1, stronger effect = lower value 0.954 | S. cerevisiae deletion strains, locus YNL128W, strain TEP1, stronger effect = lower value 1.01 | S. cerevisiae deletion strains, locus YNL183C, strain NPR1, stronger effect = lower value 0.927 | S. cerevisiae deletion strains, locus YNL209W, strain ssb2, stronger effect = lower value 0.984 | S. cerevisiae deletion strains, locus YNL233W, strain BNI4, stronger effect = lower value 0.958 | S. cerevisiae deletion strains, locus YNL248C, strain rpa49, stronger effect = lower value 1.01 | S. cerevisiae deletion strains, locus YNL250W, strain rad50, stronger effect = lower value 1.04 | S. cerevisiae deletion strains, locus YNL271C, strain bni1, stronger effect = lower value 1 | S. cerevisiae deletion strains, locus YNL298W, strain CLA4, stronger effect = lower value 1.01 | S. cerevisiae deletion strains, locus YNL307C, strain MCK1, stronger effect = lower value 1 | S. cerevisiae deletion strains, locus YNL322C, strain KRE1 (second series), stronger effect = lower value 0.991 | S. cerevisiae deletion strains, locus YNL322C, strain KRE1, stronger effect = lower value 0.987 | S. cerevisiae deletion strains, locus YNR049C, strain mso1, stronger effect = lower value 1.01 | S. cerevisiae deletion strains, locus YNR052C, strain pop2, stronger effect = lower value 0.983 | S. cerevisiae deletion strains, locus YOL012C, strain htz1 2.38 | S. cerevisiae deletion strains, locus YOL147C, strain pex11, stronger effect = lower value 1.01 | S. cerevisiae deletion strains, locus YOR001W, strain rrp6, stronger effect = lower value 1 | S. cerevisiae deletion strains, locus YOR061W, strain CKA2, stronger effect = lower value 0.996 | S. cerevisiae deletion strains, locus YOR069W, strain VPS5, stronger effect = lower value 1 | S. cerevisiae deletion strains, locus YOR070C, strain gyp1, stronger effect = lower value 0.991 | S. cerevisiae deletion strains, locus YOR080W, strain dia2, stronger effect = lower value 1.01 | S. cerevisiae deletion strains, locus YOR083W, strain WHI5, stronger effect = lower value 0.977 | S. cerevisiae deletion strains, locus YOR106W, strain vam3, stronger effect = lower value 1.03 | S. cerevisiae deletion strains, locus YOR136W, strain idh2, stronger effect = lower value 0.995 | S. cerevisiae deletion strains, locus YOR144C, strain elg1, stronger effect = lower value 1.02 | S. cerevisiae deletion strains, locus YOR184W, strain ser1, stronger effect = lower value 0.932 | S. cerevisiae deletion strains, locus YOR231W, strain MKK1, stronger effect = lower value 1 | S. cerevisiae deletion strains, locus YOR265W, strain rbl2, stronger effect = lower value 0.997 | S. cerevisiae deletion strains, locus YOR270C, strain vph1, stronger effect = lower value 0.961 | S. cerevisiae deletion strains, locus YOR290C, strain snf2, stronger effect = lower value 0.944 | S. cerevisiae deletion strains, locus YOR316C, strain cot1, stronger effect = lower value 0.998 | S. cerevisiae deletion strains, locus YPL051W, strain arl3, stronger effect = lower value 0.991 | S. cerevisiae deletion strains, locus YPL078C, strain atp4, stronger effect = lower value 0.995 | S. cerevisiae deletion strains, locus YPL106C, strain sse1, stronger effect = lower value 1.08 | S. cerevisiae deletion strains, locus YPL240C, strain hsp82, stronger effect = lower value 0.997 | S. cerevisiae deletion strains, locus YPL256C, strain CLN2, stronger effect = lower value 0.957 | S. cerevisiae deletion strains, locus YPR119W, strain clb2, stronger effect = lower value 1.01 | S. cerevisiae deletion strains, locus YPR141C, strain kar3, stronger effect = lower value 1.01 | S. cerevisiae deletion strains, locus YPR163C, strain tif3, stronger effect = lower value 1 | S. cerevisiae deletion strains, locus YPR167C, strain met16, stronger effect = lower value 1 | S. cerevisiae deletion strains, strain wtn01, stronger effect = lower value 0.977 | S. cerevisiae strains, strain wild type, stronger effect = lower value 0.995
